From PubChem BioAssay (EPA / NIEHS)
Results filed as inconclusive are left out. Active and inactive are the calls of the source. The calls were made as follows: active = hit-call score of the fitted dose curve at least 0.9, where 1 is the maximum; inconclusive = response in the unintended direction; inactive = score below 0.9.

These compounds were tested against rat Opioid Receptor, Non-selective Sodium (Na+) Binding, Oprm1 (gene 25601) (UniProt P33535) (assay: NVS_GPCR_rOpiate_NonSelectiveNa: NovaScreen (NVS) G Protein-Coupled Receptor Assay for rat Opioid Receptor, Non-selective Sodium (Na+) Binding (AID 2283311)).
Chain of rat Opioid Receptor, Non-selective Sodium (Na+) Binding, Oprm1 (gene 25601) (P33535 whole entry, looked up): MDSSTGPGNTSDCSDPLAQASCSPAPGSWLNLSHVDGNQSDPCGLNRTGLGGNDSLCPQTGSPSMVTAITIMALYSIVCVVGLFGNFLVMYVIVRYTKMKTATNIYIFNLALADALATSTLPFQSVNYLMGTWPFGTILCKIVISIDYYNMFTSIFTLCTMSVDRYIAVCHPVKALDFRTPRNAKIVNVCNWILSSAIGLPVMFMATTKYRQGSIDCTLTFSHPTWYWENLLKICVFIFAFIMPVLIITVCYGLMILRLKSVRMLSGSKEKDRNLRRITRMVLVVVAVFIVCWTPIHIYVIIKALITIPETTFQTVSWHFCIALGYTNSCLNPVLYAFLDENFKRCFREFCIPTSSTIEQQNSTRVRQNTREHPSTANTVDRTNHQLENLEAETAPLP
Procedure: NVS_GPCR_rOpiate_NonSelectiveNa is a biochemical, single-readout assay that uses extracted gene-proteins from Rat forebrain membranes in a tissue-based cell-free assay. Measurements were taken 1.5 hours after chemical dosing in a 48-well plate.NVS_GPCR_rOpiate_NonSelectiveNa is one of one assay component(s) measured or calculated from the NVS_GPCR_rOpiate_NonSelectiveNa assay. It is designed to make measurements of radioligand binding, a form of binding reporter, as detected with scintillation counting signals by Filter-based radiodetection technology.Data from the assay component NVS_GPCR_rOpiate_NonSelectiveNa was analyzed into 1 assay endpoint. This assay endpoint, NVS_GPCR_rOpiate_NonSelectiveNa, was analyzed in the positive analysis fitting direction relative to DMSO as the negative control and baseline of activity. Using a type of binding reporter, loss-of-signal activity can be used to understand changes in the binding as they relate to the gene Oprm1. Furthermore, this assay endpoint can be referred to as a primary readout, because the performed assay has only produced 1 assay endpoint. To generalize the intended target to other relatable targets, this assay endpoint is annotated to the gpcr intended target family, where the subfamily is rhodopsin-like receptor.
Binding assays used specific radioligands (tritiated, iodinated) with non-radioactive competitive displacement ligands in agonist or antagonist protocols (as indicated) and various reference compounds and inhibitors to titrate specific binding to receptors and transporters. Most enzyme assays (CYPs, kinases, phosphatases, proteases, HDACs) used recombinant protein and specific substrates (fluorescence mostly, some colorimetric and radioactive) and inhibitors, followed by a biochemical separation of substrate and product. All assays for the biochemical HTS were initially run in duplicate at a single concentration (10 uM for CYP450 assays and 25 uM for all others). Assay-chemical combinations meeting a pre-defined threshold (e.g., 30% inhibition and other criteria defined below) were then run in singleton concentration-response format with maximum concentration of 20 uM for CYPs and 50 uM for all others. Each assay was run with positive and negative controls, and concurrent controls on every plate. The follow-up (secondary) screen tested active chemical-pairs in concentration series, as well as a few additional assays not tested in the primary screen, some selected negative inactives, and several cases re-run in the concentration series for confirmatory purposes.
For `COc1ccc(OC(F)(F)F)cc1CN[C@H]1CCCN[C@H]1c1ccccc1`, the outcome was “inactive”. In the case of `Cc1cc(SC2=C(O)C[C@@](CCc3ccc(N)cc3)(C(C)C)OC2=O)c(C(C)(C)C)cc1CO`, the outcome is reported as “inactive”. `CN(C)C(=O)NC1(c2ccccc2)CCN(CCC[C@]2(c3ccc(Cl)c(Cl)c3)CCCN(C(=O)c3ccccc3)C2)CC1` was tested, and the AC50 was 2.12 µM (active). `CC(C)(C)c1ccccc1` was tested, and the outcome was “inactive”. `CN(C)CCCN1c2ccccc2Sc2ccc(Cl)cc21` was tested, and the AC50 was 9.16 µM (active). With `CCN(CC)CCOc1ccc(C(=C(Cl)c2ccccc2)c2ccccc2)cc1` the AC50 was 21 µM (active). For `O=C(N[C@@H](c1ccccc1)[C@@H]1CCCCN1)c1cccc(C(F)(F)F)c1Cl`, the AC50 was 31.4 µM (active). In the case of `Cc1c(C)c2c(c(C)c1O)CCC(C)(COc1ccc(CC3SC(=O)NC3=O)cc1)O2` (centres undefined), the outcome is reported as “inactive”. In the case of `O=C1OC(c2ccc(O)cc2)(c2ccc(O)cc2)c2ccccc21`, the AC50 is reported as 0.604 µM (active). `CCc1nc(N)nc(N)c1-c1ccc(Cl)cc1` was tested, and the outcome was “inactive”. `COC(=O)[C@H]1[C@H]2C[C@@H]3c4[nH]c5cc(OC)ccc5c4CCN3C[C@H]2C[C@@H](OC(=O)c2cc(OC)c(OC)c(OC)c2)[C@@H]1OC` was tested, and the AC50 was 21.1 µM (active). `CN(C)C(=O)NC1(c2ccccc2)CCN(CC[C@@]2(c3ccc(F)c(F)c3)CN(C(=O)c3ccccc3)CCO2)CC1` was tested, and the AC50 was 3.23 µM (active). With `Cc1ccc(-c2cc(C(F)(F)F)nn2-c2ccc(S(N)(=O)=O)cc2)cc1` the outcome was “inactive”. With `CSc1ccc(Oc2ccc(S(N)(=O)=O)cc2CN(C)C)cc1C` the AC50 was 3.74 µM (active).
